HPGD block = blocks human HPGD enzyme activity; purified HPGD, NADH fluorescence kinetic, PGE2 substrate; 150,000 compounds, 4.3% hits; AID 894; P15428; Potency, µM, usual class: inhibitors
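20 nM HPGD preincubated 15 min at room temperature with compound in 50 mM Tris-HCl pH 8, 0.01% Tween 20. Started with 1 mM NAD+ and 30 uM prostaglandin E2; NADH fluorescence (360/450 nm) read 5 times over 30-s intervals, last minus first.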
ALDH1A1 inh = inhibitors of human aldehyde dehydrogenase 1A1; AID 1030; Purified ALDH1A1, NADH fluorescence, propionaldehyde substrate; 220,000 compounds, 7.3% hits; Potency, µM (top dose mostly 75.3 µM), most hits filed as inhibitors
Target sequence (P00352 whole entry, looked up): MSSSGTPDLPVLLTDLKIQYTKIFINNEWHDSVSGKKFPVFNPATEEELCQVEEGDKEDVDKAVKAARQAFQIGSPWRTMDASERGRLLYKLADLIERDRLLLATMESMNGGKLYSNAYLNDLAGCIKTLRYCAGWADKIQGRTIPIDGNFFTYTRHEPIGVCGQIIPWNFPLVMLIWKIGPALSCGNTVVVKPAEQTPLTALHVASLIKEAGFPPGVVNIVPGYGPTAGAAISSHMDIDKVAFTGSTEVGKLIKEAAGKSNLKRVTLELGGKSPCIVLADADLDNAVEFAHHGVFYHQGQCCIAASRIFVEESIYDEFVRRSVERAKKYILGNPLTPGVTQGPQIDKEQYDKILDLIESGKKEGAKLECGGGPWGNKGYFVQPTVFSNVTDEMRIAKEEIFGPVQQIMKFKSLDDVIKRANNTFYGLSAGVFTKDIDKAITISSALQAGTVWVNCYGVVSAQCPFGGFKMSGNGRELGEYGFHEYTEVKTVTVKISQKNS
PNC assembly inh = perinucleolar compartment assembly inhibition. activity change (PNC), negative = inhibition, % at 10 µM. AID 2417. 140,000 compounds, 3.1% hits. PC3M PTB-GFP, PNC prevalence imaging, 16 h; active compounds read low;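 active means readout at or below -70, meaning at least 70% loss of cells showing the perinucleolar compartment, a nuclear body marking cancer cells; inconclusive means readout between -30 and a set limit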
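PC3M cells stably expressing PTB-GFP, 750–1000 cells/well, treated 16 h at 37 °C with compound (23 nl of library stock), in duplicate. After paraformaldehyde fixation and Hoechst stain, imaged at 20x; PNC prevalence scored by image analysis.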
Large screens that a line does not name were inactive. Rows were chosen to be rich in hits. Some 11% of all compounds tested hit in one or more screens of this group. Unless noted, the call rests on the fitted dose curve; in most records, active means well fitted inhibition curve with a large enough effect (not every such curve was filed as active); inconclusive means small, poorly fitted or top-dose-only effect, or another doubt; inactive means no such curve, though single readings can be large or run the other way.

CCC[C@@H]1C[C@@]1(CCC)[C@@H](NP(=O)(c1ccccc1)c1ccccc1)c1ccc(C(=O)OC)cc1	none
N/C(=N\OC(=O)Cc1ccccc1)c1ccccc1Cl	none (no result: HPGD block, PNC assembly inh)
CSc1ccc2c(c1)N(CCCN(C)C)c1ccccc1S2	none (no result: PNC assembly inh)
COc1cc(C(=O)N2CCC(O)(c3ccccc3)CC2)cc(OC)c1OC	none
O=C(O)c1cccc(Cn2cc(Cl)cn2)c1	none
CCc1c(O)nc(SCC(=O)Nc2ccc3c(c2)CCC3)[nH]c1=O	ALDH1A1 inh inconclusive
O=C(O)c1ccc(NS(=O)(=O)/C=C/c2ccccc2)cc1O	ALDH1A1 inh 10µM
CS(=O)(=O)N1CCC2(CCN(C(c3ccccc3)c3ccccc3)CC2)CC1	none (no result: PNC assembly inh)
CCCCC/C=C\C[C@@H](O)/C=C/C=C\C/C=C\CCCC(=O)O	none (no result: PNC assembly inh)
CCN(CC(=O)NC1CCS(=O)(=O)C1)S(=O)(=O)c1ccc2ccccc2c1 (centres undefined)	none
Cc1ccccc1NC(=O)c1c(C)[nH]c(=S)c(C#N)c1-c1ccco1	none
COC(=O)/C=C1\S/C(=N/NC(=O)c2ccccc2)NC1=O	ALDH1A1 inh inconclusive
CC1(C)CC(=O)C(C=NCCN2CCN(C3CC(=O)N(c4ccc(Br)cc4)C3=O)CC2)=C(O)C1 (centres undefined)	ALDH1A1 inh 28µM (no result: HPGD block, PNC assembly inh)
N#CC(C#N)=Cc1ccc(OC(=O)c2ccccn2)cc1	ALDH1A1 inh 2µM
Cc1cccc(C)c1OCc1nc2ccccc2c(=O)n1/N=C/c1ccc(OCC(=O)O)cc1	ALDH1A1 inh 14µM
CCS(=O)(=O)N1CCCC(C(=O)NCc2ccc3c(c2)OCO3)C1 (centres undefined)	none
O=C1CC(NCc2ccncc2)C(=O)N1c1ccccc1 (centres undefined)	ALDH1A1 inh inconclusive
COc1cc(NC(=O)COC(C)=O)c(C)cc1[N+](=O)[O-]	none
CCN(CC)S(=O)(=O)c1ccc(C(=O)Oc2cc(C)[nH]c(=O)c2[N+](=O)[O-])cc1	none (no result: HPGD block, PNC assembly inh)
Fc1ccc(Nc2ccnc(-c3ccoc3)n2)cc1	ALDH1A1 inh 32µM (no result: HPGD block, PNC assembly inh)
COc1ccc(CCNC(=O)c2nnc(Cc3ccc(Cl)cc3)o2)cc1OC	none
COC(=O)C1=C(C)N(CCc2ccccc2)C(=O)C1(NS(=O)(=O)c1ccc(NC(C)=O)cc1)C(F)(F)F (centres undefined)	ALDH1A1 inh 20µM
CCC(C)C(=O)OC1CC(C)C=C2C=CC(C)C(CCC3CC(O)CC(=O)O3)C21 (centres undefined)	none (no result: PNC assembly inh)
c1ccc(CCN2CCN(c3ncnc4c3cnn4-c3ccccc3)CC2)cc1	ALDH1A1 inh 28.2µM
c1coc(-c2nnc3sc(Cc4cccs4)nn23)c1	HPGD block inconclusive, ALDH1A1 inh 20µM
COc1ccc(NC(=O)c2n[nH]c(=O)c3ccccc23)cc1S(=O)(=O)N1CCCCC1	PNC assembly inh inconclusive
CCOC(=O)C(=O)/C(C#N)=C/Nc1ccc(F)cc1	ALDH1A1 inh 28µM, PNC assembly inh inconclusive
COCCNC(=O)COc1ccc(Br)cc1Cl	HPGD block inconclusive
O=C(CSc1nc(-c2ccco2)cc(C(F)(F)F)n1)Nc1ccc(C(=O)N2CCOCC2)cc1	HPGD block 22.4µM, PNC assembly inh -100.0
CCN1CCN(C(=O)c2oc(=O)c3ccccc3c2-c2ccc(C)cc2)CC1	ALDH1A1 inh inconclusive
Cn1c(=O)n(Cc2ccccc2)c(=O)c2c1nc1n2CCN1Cc1ccco1	none (no result: HPGD block, PNC assembly inh)
CCN1C(=O)[C@@H]2[C@H]3C(=CC[C@@H]2C1=O)C1(OCCCO1)[C@H]1O[C@@H]1[C@H]3O	ALDH1A1 inh 1.78µM (no result: HPGD block, PNC assembly inh)
COCc1nnc(NC(=O)CSCc2ccccc2)s1	HPGD block inconclusive, ALDH1A1 inh 17.8µM
Cc1cc(Cl)ccc1NNC(=O)CCc1ccccc1	none (no result: HPGD block, PNC assembly inh)
CC(Oc1ccc(F)cc1)C(=O)NN (centres undefined)	ALDH1A1 inh 5µM
CCCCn1c(=O)n(CC(O)c2ccccc2)c(=O)c2c1ncn2C1CCCC1 (centres undefined)	ALDH1A1 inh 10µM
Cc1ccccc1OCC1Cn2c(nc3c2c(=O)[nH]c(=O)n3C)O1 (centres undefined)	none
N/C(Cc1ccc(Cl)cc1Cl)=N\OC(=O)c1cccs1	PNC assembly inh inconclusive
O=C(CSc1nc2[nH]ncc2c(=O)[nH]1)NCCc1ccccc1	none (no result: HPGD block, PNC assembly inh)
Oc1c(C(Nc2cccc(C(F)(F)F)c2)c2cccnc2)ccc2cccnc12 (centres undefined)	ALDH1A1 inh 20µM
O=C(COC(=O)C1=Cc2ccccc2OC1)NCc1ccco1	none (no result: HPGD block, PNC assembly inh)
C(=N/N1CCN(c2ccccc2)CC1)/c1ccncc1	none (no result: HPGD block, PNC assembly inh)
Cc1ccc(S(=O)(=O)/N=C(\c2ccccc2)N(C)S(=O)(=O)c2ccc(C)cc2)cc1	ALDH1A1 inh inconclusive
O=C(COC(=O)C1=Cc2ccccc2OC1)NC1CCCC1	PNC assembly inh -83
O=C1c2ccccc2C(=O)N1c1ccc(S(=O)(=O)N2CCN(c3ccccc3)CC2)cc1	none
Cc1ccc(/C=c2\sc3nc(-c4ccco4)nn3c2=O)o1	HPGD block 18µM, ALDH1A1 inh 3.5µM, PNC assembly inh inconclusive
Cc1csc(NC(=O)c2cc3c(s2)CCCC3)n1	ALDH1A1 inh inconclusive (no result: HPGD block)
CCCn1c2ccccc2c2nnc(SCc3[nH]c(=O)[nH]c3C(=O)CCCCC(=O)OCC)nc21	ALDH1A1 inh inconclusive
CCCC1=NN(C(=O)C(=O)Nc2ccc(Br)cc2)C(O)(C(F)(F)F)C1 (centres undefined)	none (no result: HPGD block, PNC assembly inh)
COc1cc(NCCCC(C)N)c2ncccc2c1 (centres undefined)	ALDH1A1 inh 22µM
CN(C(=O)COC(=O)CNC(=O)C12CC3CC(CC(C3)C1)C2)C1CCS(=O)(=O)C1 (centres undefined)	PNC assembly inh -121
Cc1ccccc1Nc1nc(N)nc(COC(=O)c2cccc(S(=O)(=O)N(C)C)c2)n1	none
CCN(CC)C(=O)c1scc2c1OCCO2	none
CCOC(=O)c1[nH]c2ccc(Br)cc2c1NC(=O)CCN1CCCC(C)C1 (centres undefined)	none
Cc1c(Cl)cccc1NC(=O)c1cc(-c2ccccc2O)n[nH]1	HPGD block 13µM
COc1nc(N2CCCC2)nc(-n2nnc(C(C)=O)c2C)n1	none (no result: HPGD block, PNC assembly inh)
COc1ccc(C2CC(=O)c3c(C)nc(N4CCN(Cc5ccccc5)CC4)nc3C2)cc1OC (centres undefined)	ALDH1A1 inh 25µM
Cc1ccc(C)c(N2CCN(c3nnnn3-c3ccccc3)CC2)c1	none
CC(=O)c1cc(CN2CCN(C3CCCCC3)C(CCO)C2)cs1 (centres undefined)	none (no result: HPGD block, PNC assembly inh)
CC(C)(C)NS(=O)(=O)c1ccc(N2C(=O)c3ccccc3C2=O)cc1	none
Cc1cc(NC(=O)C2CCN(S(=O)(=O)c3cnc[nH]3)CC2)ccc1Br	none
Cc1cc(C)cc(NC(=S)Nc2cccc3cnccc23)c1	ALDH1A1 inh 11µM (no result: HPGD block, PNC assembly inh)
COc1ccc(-c2cc(C(F)(F)F)n3nc(C(=O)N4CCCC4)cc3n2)cc1	HPGD block inconclusive, ALDH1A1 inh inconclusive
COC(=O)c1ccc(CNC(=O)c2cc3ccccc3oc2=O)cc1	none (no result: HPGD block, PNC assembly inh)
Cn1cnnc1Sc1nc2c(c(=O)n(C)c(=O)n2C)n1Cc1ccccc1Cl	PNC assembly inh -92
COc1ccc2c(c1)Cc1sc(NC(C)=O)nc1-2	ALDH1A1 inh inconclusive, PNC assembly inh inconclusive
O=S(=O)(c1ccc(Oc2ccc(Br)cc2)cc1)N1CCOCC1	none

From PubChem
